The source of these data is ChEMBL document CHEMBL3988442, “University of Dundee, Small-Polar-MMV Screening Library” (2021).

What all share (set-up): scale not given: direction of the effect not stated beside the values
In test [1] the target is Protein translocase subunit SecA (Escherichia coli (strain K12)) (UniProt P10408). Put plainly: Assay to Identify E. coli SecA ATPase Inhibitors. In kind it is functional. The settings on record: 30 µM.
In test [2] the target is T1, Ubiquitin-activating enzyme e1, putative (Leishmania donovani (strain BPK282A1)) (UniProt E9BSI1).
T1 sequence (whole entry): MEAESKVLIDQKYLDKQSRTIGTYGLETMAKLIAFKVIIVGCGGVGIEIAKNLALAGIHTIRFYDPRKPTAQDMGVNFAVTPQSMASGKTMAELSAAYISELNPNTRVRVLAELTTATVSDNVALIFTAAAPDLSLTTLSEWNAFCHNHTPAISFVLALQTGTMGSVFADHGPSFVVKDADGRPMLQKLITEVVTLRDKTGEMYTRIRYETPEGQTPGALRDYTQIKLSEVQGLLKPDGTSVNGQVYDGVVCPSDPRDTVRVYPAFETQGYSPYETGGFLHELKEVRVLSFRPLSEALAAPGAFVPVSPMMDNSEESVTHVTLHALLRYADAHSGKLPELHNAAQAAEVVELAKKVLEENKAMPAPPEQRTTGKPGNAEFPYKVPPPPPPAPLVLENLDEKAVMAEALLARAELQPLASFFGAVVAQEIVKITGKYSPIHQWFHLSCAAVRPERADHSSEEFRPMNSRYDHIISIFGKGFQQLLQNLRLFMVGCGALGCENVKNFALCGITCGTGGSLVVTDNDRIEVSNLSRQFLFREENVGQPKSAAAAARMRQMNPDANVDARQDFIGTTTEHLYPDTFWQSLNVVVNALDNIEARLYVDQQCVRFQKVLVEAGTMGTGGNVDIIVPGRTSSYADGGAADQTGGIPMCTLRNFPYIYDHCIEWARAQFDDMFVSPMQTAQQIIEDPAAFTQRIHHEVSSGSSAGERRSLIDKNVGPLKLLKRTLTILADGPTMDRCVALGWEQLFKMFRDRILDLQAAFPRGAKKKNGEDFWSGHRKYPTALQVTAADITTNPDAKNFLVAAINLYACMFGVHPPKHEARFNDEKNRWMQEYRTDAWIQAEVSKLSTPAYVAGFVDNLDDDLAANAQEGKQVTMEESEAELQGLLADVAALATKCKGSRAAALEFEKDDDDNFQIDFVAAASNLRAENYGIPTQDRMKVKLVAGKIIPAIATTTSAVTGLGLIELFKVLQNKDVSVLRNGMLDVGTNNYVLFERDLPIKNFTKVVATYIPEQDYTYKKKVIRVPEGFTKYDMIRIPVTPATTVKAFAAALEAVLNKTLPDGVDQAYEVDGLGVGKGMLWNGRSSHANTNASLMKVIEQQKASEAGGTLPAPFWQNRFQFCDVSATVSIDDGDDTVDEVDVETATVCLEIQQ
Put plainly: Leishmania donovani Ubiquitin Activating Enzyme (LdE1). It counts as functional. The conditions noted are these: 30 µM.

In test [3] the target is AMP-activated protein kinase, AMPK (Homo sapiens) (UniProt P54646+O43741+P54619+Q9UGJ0+Q9Y478+Q13131+Q9UGI9). Put plainly: AMP-dependent Kinase enzyme assay. An in vitro enzyme assay that detects ADP turnover that is directly proportional to AMPK activity. This uses naive AMPK that is activated during the assay with MK-8722. The settings on record: 30 µM. In kind it is functional.

Test [4] has as its target Sialic acid-binding Ig-like lectin 9 (Homo sapiens) (UniProt Q9Y336). Put plainly: Hs-Siglec9 ALPHAscreen SOP 20170721. The conditions noted are these: 10 µM. (In general: Bead proximity is the source of the signal in Alpha formats.)
A further test relates to Trypanosoma cruzi. Put plainly: Trypanosoma cruzi phosphomannomutase and mannose-1-phosphate guanylyltransferase assay. The conditions noted are these: 10 µM. In kind it is functional.
The target of test [5] is T2, Arginase-2, mitochondrial (Homo sapiens) (UniProt P78540).
T2 sequence (whole entry): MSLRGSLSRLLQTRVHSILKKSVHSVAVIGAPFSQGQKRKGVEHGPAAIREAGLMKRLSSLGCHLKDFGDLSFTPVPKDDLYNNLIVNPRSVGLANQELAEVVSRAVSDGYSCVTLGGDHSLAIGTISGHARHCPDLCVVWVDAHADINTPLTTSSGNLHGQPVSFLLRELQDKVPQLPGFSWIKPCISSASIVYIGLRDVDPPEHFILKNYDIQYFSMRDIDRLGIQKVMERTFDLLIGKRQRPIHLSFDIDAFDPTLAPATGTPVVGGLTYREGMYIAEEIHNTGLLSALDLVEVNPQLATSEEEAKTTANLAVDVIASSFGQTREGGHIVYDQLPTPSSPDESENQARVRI
Put plainly: in vitro enzyme assay to detect the production of urea directly proportional to the activity of Arginase II. Note: in the data most compounds retested in dose-response had high values. The conditions noted are these: 33.3 µM. In kind it is functional.

Test [6] concerns the target T3, Proteasome subunit beta (Trypanosoma cruzi) (UniProt O96673).
T3 sequence (whole entry): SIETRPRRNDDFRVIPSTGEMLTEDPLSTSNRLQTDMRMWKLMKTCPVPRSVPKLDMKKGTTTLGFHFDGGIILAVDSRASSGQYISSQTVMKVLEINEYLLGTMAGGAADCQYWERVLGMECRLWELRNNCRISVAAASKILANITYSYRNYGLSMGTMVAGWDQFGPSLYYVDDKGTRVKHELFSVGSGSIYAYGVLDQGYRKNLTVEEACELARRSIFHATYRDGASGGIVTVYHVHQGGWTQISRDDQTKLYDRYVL
Put plainly: Trypanosoma cruzi proteasome chymotrypsin-like activity (TcProtChymo) assay. Note: in the data most compounds retested in dose-response had high values. The settings on record: 9.37 µM. It counts as functional.

For a further test, the species on record is Homo sapiens. Put plainly: To identify inhibition of the IFN signalling (Jak-Stat) pathway via expression of an eGFP reporter gene under the control of an IFN-stimulated response element (ISRE) containing MxA promoter. In kind it is functional. The settings on record: 30 µM.
In test [7] the target is T4, Tyrosyl-tRNA synthetase, putative (Trypanosoma cruzi (strain CL Brener)) (UniProt Q4DSP6).
T4 sequence (whole entry): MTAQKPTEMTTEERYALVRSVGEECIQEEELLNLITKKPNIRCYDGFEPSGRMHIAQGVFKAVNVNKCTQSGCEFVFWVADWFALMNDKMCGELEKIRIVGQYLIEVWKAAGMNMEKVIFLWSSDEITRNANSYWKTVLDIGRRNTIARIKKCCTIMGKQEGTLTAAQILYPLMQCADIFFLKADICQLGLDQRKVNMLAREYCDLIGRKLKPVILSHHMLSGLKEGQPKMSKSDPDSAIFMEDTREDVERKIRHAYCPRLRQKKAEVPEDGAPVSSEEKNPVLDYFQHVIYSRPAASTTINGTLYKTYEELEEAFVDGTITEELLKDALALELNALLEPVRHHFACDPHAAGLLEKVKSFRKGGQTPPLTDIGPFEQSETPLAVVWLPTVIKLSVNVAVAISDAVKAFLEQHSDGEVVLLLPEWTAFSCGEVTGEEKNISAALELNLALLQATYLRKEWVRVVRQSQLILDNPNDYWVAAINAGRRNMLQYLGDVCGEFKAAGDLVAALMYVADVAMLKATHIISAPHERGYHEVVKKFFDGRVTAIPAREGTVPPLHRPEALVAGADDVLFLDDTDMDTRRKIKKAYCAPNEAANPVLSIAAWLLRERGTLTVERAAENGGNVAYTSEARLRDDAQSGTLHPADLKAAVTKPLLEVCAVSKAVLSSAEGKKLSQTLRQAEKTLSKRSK
Put plainly: Trypanosoma cruzi tyrosyl tRNA synthetase (TcYRS) _High Tyrosine SOP. Note: in the data most compounds retested in dose-response had high values. It counts as functional. The settings on record: 30 µM.

For test [8], the target named is T4, Tyrosyl-tRNA synthetase, putative (Trypanosoma cruzi (strain CL Brener)). Put plainly: Trypanosoma cruzi tyrosyl tRNA synthetase (TcYRS) SOP. In kind it is functional. The conditions noted are these: 30 µM.
For test [9], the target named is Chromo domain-containing protein 1 (Saccharomyces cerevisiae (strain ATCC 204508 / S288c) (Baker's yeast)) (UniProt P32657). Put plainly: ScCHD-1 Enzyme Inhibition Assay. Note: in the data most compounds retested in dose-response had high values. In kind it is functional. The settings on record: 30 µM.

SMILES strings stand for the structures. For part of these data: Results with a measured potency or affinity are listed apart.

Chain of Protein translocase subunit SecA (Escherichia coli (strain K12)) (P10408 whole entry): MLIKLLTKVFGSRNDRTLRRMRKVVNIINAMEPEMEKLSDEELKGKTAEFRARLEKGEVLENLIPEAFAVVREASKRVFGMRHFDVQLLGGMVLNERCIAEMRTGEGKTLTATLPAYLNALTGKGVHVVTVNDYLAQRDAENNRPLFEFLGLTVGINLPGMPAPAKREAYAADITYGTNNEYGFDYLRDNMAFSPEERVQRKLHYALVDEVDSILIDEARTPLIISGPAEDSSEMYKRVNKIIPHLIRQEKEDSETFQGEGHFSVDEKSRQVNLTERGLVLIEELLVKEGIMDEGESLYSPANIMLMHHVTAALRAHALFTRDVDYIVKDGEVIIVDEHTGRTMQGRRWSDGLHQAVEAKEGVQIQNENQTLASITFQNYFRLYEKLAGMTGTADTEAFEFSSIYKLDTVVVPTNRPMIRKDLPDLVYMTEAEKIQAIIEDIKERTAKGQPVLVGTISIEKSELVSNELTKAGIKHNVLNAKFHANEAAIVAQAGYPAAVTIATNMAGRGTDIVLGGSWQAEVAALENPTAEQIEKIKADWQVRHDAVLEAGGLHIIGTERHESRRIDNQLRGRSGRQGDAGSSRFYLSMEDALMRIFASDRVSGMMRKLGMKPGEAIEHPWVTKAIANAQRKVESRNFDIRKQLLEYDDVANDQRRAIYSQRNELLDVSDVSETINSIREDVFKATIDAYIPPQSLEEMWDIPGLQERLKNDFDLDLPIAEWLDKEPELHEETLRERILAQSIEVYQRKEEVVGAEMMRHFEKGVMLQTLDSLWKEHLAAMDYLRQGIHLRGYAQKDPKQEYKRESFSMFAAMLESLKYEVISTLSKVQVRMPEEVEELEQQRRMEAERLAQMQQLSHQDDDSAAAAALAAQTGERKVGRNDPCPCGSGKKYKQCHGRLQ
Chain of Chromo domain-containing protein 1 (Saccharomyces cerevisiae (strain ATCC 204508 / S288c) (Baker's yeast)) (P32657 whole entry, the tested form may be a part): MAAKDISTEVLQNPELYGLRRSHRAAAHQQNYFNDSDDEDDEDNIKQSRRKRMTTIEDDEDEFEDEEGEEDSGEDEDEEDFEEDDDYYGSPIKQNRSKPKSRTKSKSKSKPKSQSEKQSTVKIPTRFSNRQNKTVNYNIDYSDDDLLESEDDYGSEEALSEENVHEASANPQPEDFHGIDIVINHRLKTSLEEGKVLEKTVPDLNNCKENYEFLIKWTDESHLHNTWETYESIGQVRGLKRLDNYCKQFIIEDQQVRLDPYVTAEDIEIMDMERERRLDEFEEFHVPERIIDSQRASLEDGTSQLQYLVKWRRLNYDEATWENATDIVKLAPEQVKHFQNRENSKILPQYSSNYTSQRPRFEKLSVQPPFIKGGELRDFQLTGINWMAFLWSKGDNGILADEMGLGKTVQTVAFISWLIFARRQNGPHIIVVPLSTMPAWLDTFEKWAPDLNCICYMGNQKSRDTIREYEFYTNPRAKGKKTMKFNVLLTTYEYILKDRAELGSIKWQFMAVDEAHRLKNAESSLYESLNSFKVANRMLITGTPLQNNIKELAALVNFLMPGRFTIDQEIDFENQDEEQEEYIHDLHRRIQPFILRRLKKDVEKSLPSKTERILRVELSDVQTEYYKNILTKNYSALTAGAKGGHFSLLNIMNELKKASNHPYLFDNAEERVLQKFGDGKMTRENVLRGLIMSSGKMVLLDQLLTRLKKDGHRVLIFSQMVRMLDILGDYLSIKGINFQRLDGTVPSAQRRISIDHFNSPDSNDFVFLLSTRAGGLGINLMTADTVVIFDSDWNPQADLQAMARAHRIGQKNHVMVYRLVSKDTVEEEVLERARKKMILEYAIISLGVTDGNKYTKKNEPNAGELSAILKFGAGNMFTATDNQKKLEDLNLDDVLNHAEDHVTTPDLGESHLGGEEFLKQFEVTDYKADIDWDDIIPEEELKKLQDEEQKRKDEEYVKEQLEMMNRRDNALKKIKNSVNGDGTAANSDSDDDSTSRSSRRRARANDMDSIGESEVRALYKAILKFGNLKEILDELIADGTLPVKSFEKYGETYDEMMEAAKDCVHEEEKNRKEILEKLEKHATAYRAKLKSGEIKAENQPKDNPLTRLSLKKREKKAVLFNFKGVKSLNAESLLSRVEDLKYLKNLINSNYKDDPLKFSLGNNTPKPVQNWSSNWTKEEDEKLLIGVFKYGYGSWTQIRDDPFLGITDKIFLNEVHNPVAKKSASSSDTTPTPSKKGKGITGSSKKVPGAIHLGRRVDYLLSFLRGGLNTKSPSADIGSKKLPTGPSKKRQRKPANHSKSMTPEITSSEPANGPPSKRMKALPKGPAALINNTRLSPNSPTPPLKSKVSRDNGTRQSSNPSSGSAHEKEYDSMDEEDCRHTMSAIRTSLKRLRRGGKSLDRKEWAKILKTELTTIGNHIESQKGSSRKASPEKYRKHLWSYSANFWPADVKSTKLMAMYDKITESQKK
Chain of Sialic acid-binding Ig-like lectin 9 (Homo sapiens) (Q9Y336 whole entry): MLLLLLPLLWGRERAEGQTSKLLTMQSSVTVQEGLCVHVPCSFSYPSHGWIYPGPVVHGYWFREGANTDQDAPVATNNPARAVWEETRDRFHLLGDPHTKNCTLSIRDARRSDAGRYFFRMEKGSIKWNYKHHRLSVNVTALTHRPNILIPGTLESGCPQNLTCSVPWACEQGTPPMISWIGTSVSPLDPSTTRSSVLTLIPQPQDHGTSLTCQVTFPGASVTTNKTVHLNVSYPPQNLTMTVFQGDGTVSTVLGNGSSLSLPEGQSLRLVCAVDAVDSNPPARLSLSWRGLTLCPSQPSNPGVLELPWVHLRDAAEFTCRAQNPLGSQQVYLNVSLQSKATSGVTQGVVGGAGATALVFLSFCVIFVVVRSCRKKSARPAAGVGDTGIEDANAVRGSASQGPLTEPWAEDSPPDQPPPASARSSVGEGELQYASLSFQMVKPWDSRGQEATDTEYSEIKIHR

Turning to `CNC(=O)c1cc2c(nc1NCC1CC1)CCN(c1ccncn1)CC2`, the Percent Effect is -4.02% in test [1]; 1.33% in [2]; 11.9% in test [3]; 4.48% in test [4]; -1.57% in the test with Trypanosoma cruzi; -4.05% in test [5]. The Percent Effect is 9.61% in [6]; 35.2% in the test filed under Homo sapiens; 1.06% in test [7]; 0% in test [8]; -5.29% in [9].
On to `Cc1cc(CNc2ccc(C(=O)N3CCCC(C)C3)cc2C)no1` (centres undefined), for which the Percent Effect in test [1] was -4.07%; in test [2], 10.4%; in test [3] it was 0.477%; in test [4] it was -5.45%; in the test with Trypanosoma cruzi, -6.18%; in test [5], -1.42%. In addition, the Percent Effect was 3.72% in test [6]; 37.9% in the test listed under Homo sapiens; 5.83% in test [7]; 14.6% in test [8]; -5.48% in test [9].
For the compound `O=C(NCCNc1ncccn1)Nc1cc(C(F)(F)F)c[nH]c1=O`, the Percent Effect in test [1] is -4.49%; in [2], 8.11%; in [3], 2.74%; in [4] it was 1.17%; with Trypanosoma cruzi it was 1.02%; in [5], -2.4%. Further, the Percent Effect is 0.539% in test [6]; 8.76% in the test listed under Homo sapiens; 6.93% in test [7]; 15.8% in test [8]; -3.38% in test [9].
Take `O=C(O)[C@]12CCCN(Cc3ccncc3)[C@@H]1CCN(c1cnccn1)C2`: the Percent Effect is -3.31% in test [1]; 2.67% in test [2]; -1.2% in test [3]; -3.96% in test [4]; -6.91% in the test on Trypanosoma cruzi; -0.521% in [5]. The Percent Effect in [6] was 21.6%; in the test filed under Homo sapiens it was 22%; in test [7] it was -0.546%; in test [8], 1.24%; in [9], -6.37%.
For the compound `CC(=O)NCCc1cc(N2CCN(C(C)=O)CC2)nc(C2CC2)n1`, the Percent Effect in test [1] was 2.03%; in test [2] it was -6.76%; in test [3], 10.3%; in test [4], -0.0242%; in the test with Trypanosoma cruzi it was -3.75%; in test [5], 1.16%. Further, the Percent Effect in test [6] is 9.36%; in the test filed under Homo sapiens, 7.59%; in test [7] it was 2.15%; in [8] it was -1.3%; in test [9], -3.42%.
`CN(Cc1ccccc1Br)C(=O)Cn1nc(-c2ccc(F)cc2)oc1=O`: the Percent Effect in test [1] is 2.65%; in test [2], -5.26%; in [3], 0.817%; in test [4], -11.8%; in the test with Trypanosoma cruzi, -6.33%; in test [5] it was 10.7%. Besides, the Percent Effect in test [6] is 10.8%; in the test filed under Homo sapiens it was 10%; in [7] it was -24.5%; in test [8], -28.6%; in test [9], -1.2%.
Turning to `CN(C(=O)NCc1ccncc1)C1CCN(c2ccccc2)C1=O` (centres undefined), the Percent Effect in [1] was -4.85%; in test [2], 13.2%; in test [3], -3.87%; in test [4], 3.74%; in the test on Trypanosoma cruzi, 6.58%; in test [5], -3.06%. The Percent Effect in test [6] was 10%; in the test listed under Homo sapiens it was 5.78%; in test [7], 6.37%; in [8] it was 12.2%; in [9], -10.8%.
With `c1coc(-c2nnc(CN3CCCC(CN4CCCCCC4)C3)o2)c1` (centres undefined), the Percent Effect in test [1] was -4.64%; in test [2] it was 7.89%; in test [3], 0.651%; in test [4], 1.71%; in the test with Trypanosoma cruzi, 8.67%; in test [5], -7.1%. The Percent Effect is -1.25% in [6]; 4.66% in the test listed under Homo sapiens; 5.32% in test [7]; 10.4% in [8]; -3.8% in test [9].
Consider `CN(C)CCN1CCC2(CC1)CN(c1cccnc1)C(=O)CO2`, for which the Percent Effect is -2.58% in test [1]; 10.8% in [2]; 0.668% in test [3]; -8.57% in test [4]; -5.18% with Trypanosoma cruzi; 2.23% in test [5]. The Percent Effect in test [6] was 24.4%; in the test listed under Homo sapiens, 12.1%; in test [7], 4.32%; in test [8], 10.3%; in [9], -2.65%.
